# PubChem BioAssay AID868 (SRMLSC, 2007)
# Hit rate of the full screen: of about 190,000 compounds, about 3,500 (1.8%) were called active.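 The calls were made as follows: active = inhibition above a set limit, 3 SD over mean compound inhibition (cut at about 8.4% in these data); inactive = the rest.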 Shown is part of a subset that was picked to be rich in actives.
# Experiment: inhibitors of the yeast RAM network, primary screen, dse1pr::URA3 reporter, 5-FOA selection (AID 868);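 also: 0% = DMSO-only wells with no growth and 100% = 10 µM 1-NA-PP1 full growth; inhibition rescues growth on 5-FOA so higher OD means more RAM inhibition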
# Conditions: S. cerevisiae dse1pr::URA3 reporter, 5-FOA growth OD615, 2 d; at 50 µM; active compounds read high; analog-sensitive cbk1-as2 kinase mutant strain
row,SMILES,inhibition
1,CCC(C)(C)NC(=O)/C=C/c1cc(OC)c(OC)c(S(=O)(=O)N2CCc3ccccc32)c1,9.06% (active)
2,CCOc1ccc(NC(=O)c2ccc(CSc3nnnn3C)cc2)cc1,2.05% (inactive)
3,O=C(COC(=O)CC1CC2CCC1C2)NC(=O)NC1CCCC1 (centres undefined),0.76% (inactive)
4,COC(=O)Cn1c(=NC(=O)c2cc(OC)c(OC)c(OC)c2)sc2cc(OC)ccc21,5.03% (inactive)
5,COc1ccc(Sc2nc(-c3ccccc3)ncc2OC)cc1,4.55% (inactive)
6,Cc1ccc(-c2nn(-c3ccccc3)cc2/C=C/C(=O)Nc2cccc(S(N)(=O)=O)c2)cc1,4.87% (inactive)
7,Cc1cc(/C=C2/SC(=O)N(CC(=O)OC(C)C)C2=O)c(C)n1C,4.99% (inactive)
8,O=C(Nc1ccccc1C(=O)N1CCCCCC1)c1ccccc1Cl,-0.13% (inactive)
9,CCOc1ccc2cc(C#N)c(SCC(=O)OC)nc2c1,1.88% (inactive)
10,COc1ccccc1NC(=O)/C=C/C(=O)O,2.02% (inactive)
11,Cc1ccc(S(=O)(=O)Nc2nc(C)cc(-n3nc(C)cc3C)n2)cc1,2.7% (inactive)
12,COc1ccc(Cl)cc1C(=O)NNC(=S)NC1CCCC1,0% (inactive)
13,COc1ccc2c(c1)CCc1c(C(=O)N3CCCC3)noc1-2,2.15% (inactive)
14,COc1ccccc1C1CC(=O)n2c(nc(-c3ccccc3)c2-c2ccccc2)S1 (centres undefined),8.41% (active)
15,Cc1cccc(N2C(=O)c3cccnc3C2=O)c1,0.23% (inactive)
16,COc1ccc(NC(=O)Cn2c(=O)n(Cc3ccco3)c(=O)c3ccccc32)cc1,2.68% (inactive)
17,O=C(c1nnc(-c2ccc(Cl)cc2)o1)C1CCCC1,2.68% (inactive)
18,COc1ccc(C(=O)Nc2ccc(S(=O)(=O)Nc3onc(C)c3C)cc2)cc1OC,2.49% (inactive)
19,COc1ccc(OC)c(C2C3=C(N=c4s/c(=C\c5cccc(O)c5)c(=O)n42)c2ccccc2CC3)c1 (centres undefined),12.7% (active)
20,CC1CCN(C(=S)c2ccc(-c3ccc(Cl)cc3Cl)o2)CC1,15.1% (active)
21,COC(=O)C(C)NC(=O)COc1ccc2ccccc2c1 (centres undefined),1.01% (inactive)
22,Cc1cccc(C(=O)OCC(=O)Nc2sc3c(c2C#N)CCC3)c1,3.27% (inactive)
23,O=[N+]([O-])c1ccc2oc(-c3cccc(O)c3)nc2c1,13.2% (active)
24,CCc1nnc(NC(=O)c2cccs2)s1,1.49% (inactive)
25,COc1ccc(NC(=O)COC(=O)c2ccc(NS(=O)(=O)/C=C/c3ccccc3)cc2)cc1,4.45% (inactive)

row,SMILES,inhibition
1,CCCSc1nc(NCc2ccco2)c2c3c(sc2n1)COC(C)(CC)C3 (centres undefined),13.4% (active)
2,COC(=O)Cc1ccc(Oc2ncc(C(F)(F)F)cc2Cl)cc1,0.6% (inactive)
3,COc1ccc2oc(-c3cccc(NC(=O)CSc4ccc(Cl)cc4)c3)nc2c1,10.3% (active)
4,COc1ccc(C(=O)/C=C/Nc2ccccn2)cc1,2.71% (inactive)
5,COc1ccc(C2CC(c3cccs3)=NN2C(=O)COC(=O)c2cc3ccccc3cc2O)cc1OC (centres undefined),4.23% (inactive)
6,COC(=O)CCSc1cc([N+](=O)[O-])cc2c1c(C1OCCS1)nn2-c1ccccc1 (centres undefined),17.6% (active)
7,O=C(CCCN1C(=O)/C(=C\c2ccco2)SC1=S)Nc1cccc2ccccc12,4.94% (inactive)
8,COc1cccc(NC(=S)N(CCc2c(C)[nH]c3ccccc23)Cc2ccco2)c1,7.14% (inactive)
9,Cc1ccc(S(=O)(=O)NCCc2nnc3ccc(SCc4cccnc4)nn23)cc1,0.39% (inactive)
10,COc1ccnc(Oc2ccccc2)n1,2.23% (inactive)
11,COc1ccc2nc(Nc3nc(-c4cc5ccccc5oc4=O)cs3)sc2c1,3.98% (inactive)
12,O=C(CCC(=O)OCc1cccc(C(=O)Oc2ccccc2)c1)Nc1cccc2ccccc12,15.2% (active)
13,CCOC(=O)C1=C(C)N=C2c3ccccc3C(=O)C2C1c1ccc(Br)cc1 (centres undefined),1.62% (inactive)
14,COc1cc(C)c(S(=O)(=O)N2CCOCC2)c(C)c1C,0.98% (inactive)
15,O=c1c(-c2ccccc2)cnc2n1CCS2,0.49% (inactive)
16,CCN(CC(=O)NCc1cccs1)C(=O)c1ccccc1F,1.03% (inactive)
17,O=C(/C=C/c1ccccc1)c1ccccc1O,-0.67% (inactive)
18,CCOC(=O)C1CCCN(C(=O)COc2ccc(N(C)S(=O)(=O)c3ccc(C)cc3)cc2)C1 (centres undefined),-0.86% (inactive)
19,Cc1c(C=O)n(C)n(-c2ccccc2)c1=O,2.38% (inactive)
20,CCOC(=O)c1cnc(-n2nc(C)cc2C)nc1-n1nc(C)cc1C,1.58% (inactive)
21,N/C(Cc1ccc([N+](=O)[O-])cc1)=N\OC(=O)COc1ccc2ccccc2c1,12% (active)
22,O=C(C(=O)N1CCc2ccccc2C1)N1CCc2ccccc2C1,-0.82% (inactive)
23,COc1cc(N/C=C2\CC(=O)NC(C)=C2C#N)cc(OC)c1OC,2.13% (inactive)
24,COc1ccc(C(=O)OCC(=O)NCC2CCCCC2)cc1S(=O)(=O)N1CCCc2ccccc21,2.15% (inactive)
25,COc1cc(NC(=S)N2CCCC(C)C2)cc(OC)c1OC (centres undefined),2.19% (inactive)

row,SMILES,inhibition
1,Cc1cccc(C(=O)N2CCC(c3nc4ccccc4s3)CC2)c1,0.14% (inactive)
2,COc1ccc2c(CC(=O)OCC(=O)Nc3ccccc3[N+](=O)[O-])coc2c1,10% (active)
3,CCOc1ccc(CN(Cc2ccco2)S(=O)(=O)c2ccc(-n3cnnn3)c(OC)c2)cc1,6.13% (inactive)
4,O=C(N/N=C/c1ccc([N+](=O)[O-])cc1)C(=O)N1CCCC1,1.52% (inactive)
5,O=C(O)CSc1nccc2ccccc12,0.52% (inactive)
6,CCOC(=O)C1CCN(CCC(=O)Nc2cccc(C)c2)CC1,0.78% (inactive)
7,COC(=O)CSc1nc(C2CC2)nc2ccccc12,-0.4% (inactive)
8,O=C1OC(OC(=O)c2ccccc2Br)C(N2CCOCC2)=C1Cl (centres undefined),1.63% (inactive)
9,C=CCO/N=C(\C)c1c(O)c(C)c(-c2ccccc2)n(-c2ccccc2)c1=O,14.2% (active)
10,Brc1ccc(C2=CC(c3ccco3)n3ncnc3N2)cc1 (centres undefined),0.23% (inactive)
11,COc1ccc(S(=O)(=O)NCc2ccc(C(=O)N(C)Cc3ccco3)cc2)cc1,0.12% (inactive)
12,CC1CCCCC1NC(=O)CN1CCC(O)(c2ccc3c(c2)OCO3)CC1 (centres undefined),0.68% (inactive)
13,CCn1c(COc2ccc(OC)cc2)nnc1SCC(=O)Nc1cc(OC)ccc1OC,0.11% (inactive)
14,N#Cc1nc(Cc2cccc3ccccc23)oc1NCc1ccc2c(c1)OCO2,11% (active)
15,CN(C)c1ccc(C2Nc3ccccc3C(=O)N2NS(=O)(=O)c2ccccc2)cc1 (centres undefined),1.39% (inactive)
16,COc1cccc(C2CC(c3ccccc3)=NN2S(=O)(=O)c2ccccc2)c1OC (centres undefined),2.56% (inactive)
17,CN1C(=O)/C(=C\c2cc(Br)cs2)c2ccccc21,8.8% (active)
18,O=C1/C(=C/c2ccc3c(c2)OCO3)CCC/C1=C\c1ccc2c(c1)OCO2,11.6% (active)
19,CCC(C(=O)Nc1ccc(C(C)C)cc1)c1ccccc1 (centres undefined),3.4% (inactive)
20,NC(=O)COc1ccc(NC(=O)c2ccccc2-c2ccccc2)cc1,0.63% (inactive)
21,Cc1ccccc1-c1nc(CS(=O)(=O)CC(=O)N2CCc3ccccc3C2)c(C)o1,3.54% (inactive)
22,N#C/C(=C(/O)COc1cccc2ccccc12)c1nc2ccccc2[nH]1,2.62% (inactive)
23,CCn1c(COc2ccccc2)nnc1SCC(=O)NCc1ccco1,0.66% (inactive)
24,Cc1onc(C(=O)NN)c1C(=O)N1CCN(C(c2ccccc2)c2ccccc2)CC1,0.14% (inactive)
25,O=C(CCC(=O)c1cccs1)NCc1ccccc1,1.52% (inactive)

row,SMILES,inhibition
1,COc1cc(/C=C2/C(=O)ON=C2C)ccc1OCc1cccc(F)c1,1.59% (inactive)
2,O=C(C1=C[C@H](c2ccc(C(F)(F)F)cc2)C[C@H](OCc2ccc(CO)cc2)O1)N1CCN(Cc2ccccc2)CC1,2.29% (inactive)
3,N#C/C(=C1\CCCN1)c1nc(-c2ccccc2)cs1,3.76% (inactive)
4,O=C(COC(=O)Cn1cnc2ccccc2c1=O)NCc1ccccc1Cl,0% (inactive)
5,CN(C)c1ccnc(Nc2ccc(F)cc2)c1C#N,0.51% (inactive)
6,O=C(c1ccc(F)cc1)c1cn(Cc2ccc(F)cc2)c2cc3c(cc2c1=O)OCCO3,9.62% (active)
7,CCOc1ccc(Oc2nc(C)cc(OC)n2)nn1,0.41% (inactive)
8,COC(=O)CCSc1nccn1Cc1ccccc1,3.09% (inactive)
9,CCOC(=O)C1CCCN(C(=O)/C=C/c2ccc(OC)cc2)C1 (centres undefined),0.37% (inactive)
10,COC(=O)c1ccc(NC(=O)c2ccco2)cc1,0.13% (inactive)
11,O=C(CN1CCN(S(=O)(=O)c2ccc(Br)cc2)CC1)Nc1ccccc1C(=O)c1ccccc1,3.25% (inactive)
12,Cc1ccc(OC(=O)c2ccccc2C(=O)OCC(F)(F)C(F)F)cc1,8.9% (active)
13,CC(C)=C1C2CCC1C1C(=O)N(NC(=O)c3ccco3)C(=O)C21 (centres undefined),-1.09% (inactive)
14,O=C(CSc1nnc2scc(-c3ccc(F)cc3)n12)NCc1ccco1,9.95% (active)
15,CCc1nnc(NC(=O)CCC(=O)NCc2ccccc2OC)s1,1.08% (inactive)
16,O=C(NCc1ccccc1)C1=C[C@@H](C2CCCCC2)C[C@@H](OCc2ccc(CO)cc2)O1,16.7% (active)
17,COc1ccc(S(=O)(=O)Nc2cccnc2)c(Cl)c1Cl,2.49% (inactive)
18,CCOC(=O)c1cnc(-c2ccccc2)nc1Oc1ccc(C)cc1,6.51% (inactive)
19,Cc1c(C=O)c2ccccc2n1CC(=O)O,0% (inactive)
20,COc1ccc(-n2nc3c(c2NC(=O)Cc2cccc(C)c2)CS(=O)C3)cc1 (centres undefined),0.7% (inactive)
21,CC(C)c1csc(CN2CCC(CO)(Cc3ccccc3)CC2)n1,1.22% (inactive)
22,CC1CCN(S(=O)(=O)c2ccc(S(=O)(=O)NCc3cccnc3)cc2)CC1,0.4% (inactive)
23,CCC[C@@H]1C[C@@]1(CCC)[C@@H](NC(=O)c1ccccc1)c1ccc(C(=O)OC)cc1,9.65% (active)
24,COc1ccc(C2CC(c3cccs3)=NN2C(=O)CSc2nncs2)cc1OC (centres undefined),-0.13% (inactive)
